For three targets, log2 fold change results are on record in the supplement of paper PMC10849652.

Targets with a hit are over-represented here; the source holds about 8,800 in all. About 0.5% of all pairs of compound and target were hits. A number with no mark means an inactive call.

Assay in all cases: log2 fold change, soluble protein after heating vs DMSO (PISA); higher = thermal stabilisation; K562 lysate, 10 uM; active = over 0.2 and 3.5 SD of the protein, either way, in both replicates (recomputed)
Compound in assay [1]: NCC(=O)Nc1ccc(-n2nc(C(F)(F)F)cc2-c2ccc3c(ccc4ccccc43)c2)cc1
In a few lines: (§1)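 A 30 min treatment with 10 μM compound was applied to crude K562 extract at 1 mg/mL protein in PBS pH 7.4 with 1 mM MgCl2. Heating for 3 min spanned 48°C-58°C, after which aliquots were pooled, adjusted to 0.5% NP-40 at 4°C and spun at 21,000xg for 90 min. TMTpro 16plex LC-MS/MS of the supernatant, with channel sums equalised, gave values recorded as log-two fold change in thermal stability against solvent controls, from duplicates.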

Compound in assay [2]: O=C(CCCCCCC(=O)Nc1ccccc1)NO [vorinostat]
In a few lines:
as §1

Compound in assay [3]: O=C(O)c1ccc2c(c1)nc(Nc1cccc(Cl)c1)c1ccncc12 [silmitasertib]
In a few lines:
as §1

Compound in assay [4]: O=C1NC(=O)C(c2cnc3ccccn23)=C1c1cn2c3c(cc(F)cc13)CN(C(=O)N1CCCCC1)CC2
In a few lines:
as §1

Compound in assay [5]: c1cn2cc(-c3ccc4cn[nH]c4c3)nc(Nc3ccc(N4CCOCC4)cc3)c2n1 [entospletinib]
The method, boiled down: as §1

Chain of UniProt Q96II8 (Q96II8 whole entry, looked up): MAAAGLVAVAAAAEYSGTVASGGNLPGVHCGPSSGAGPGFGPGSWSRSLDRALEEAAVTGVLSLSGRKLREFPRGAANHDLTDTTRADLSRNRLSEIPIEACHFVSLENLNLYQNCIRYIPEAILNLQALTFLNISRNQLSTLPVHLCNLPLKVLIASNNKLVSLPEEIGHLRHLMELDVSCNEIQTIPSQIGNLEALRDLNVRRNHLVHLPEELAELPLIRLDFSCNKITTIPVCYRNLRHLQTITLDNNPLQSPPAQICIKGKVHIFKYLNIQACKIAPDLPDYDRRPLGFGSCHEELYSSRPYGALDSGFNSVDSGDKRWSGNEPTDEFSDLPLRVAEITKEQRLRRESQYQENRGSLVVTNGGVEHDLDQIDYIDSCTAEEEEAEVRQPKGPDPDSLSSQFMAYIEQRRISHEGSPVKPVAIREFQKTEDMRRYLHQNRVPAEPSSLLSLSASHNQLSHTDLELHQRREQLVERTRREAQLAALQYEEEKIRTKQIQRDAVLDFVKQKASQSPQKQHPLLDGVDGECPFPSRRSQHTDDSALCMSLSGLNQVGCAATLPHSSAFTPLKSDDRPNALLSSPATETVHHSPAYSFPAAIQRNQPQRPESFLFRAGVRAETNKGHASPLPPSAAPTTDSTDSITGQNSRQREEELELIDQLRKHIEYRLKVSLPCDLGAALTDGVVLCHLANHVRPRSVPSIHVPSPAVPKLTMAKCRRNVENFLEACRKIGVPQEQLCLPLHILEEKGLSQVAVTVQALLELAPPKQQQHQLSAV
Chain of UniProt O95297 (O95297 whole entry, looked up): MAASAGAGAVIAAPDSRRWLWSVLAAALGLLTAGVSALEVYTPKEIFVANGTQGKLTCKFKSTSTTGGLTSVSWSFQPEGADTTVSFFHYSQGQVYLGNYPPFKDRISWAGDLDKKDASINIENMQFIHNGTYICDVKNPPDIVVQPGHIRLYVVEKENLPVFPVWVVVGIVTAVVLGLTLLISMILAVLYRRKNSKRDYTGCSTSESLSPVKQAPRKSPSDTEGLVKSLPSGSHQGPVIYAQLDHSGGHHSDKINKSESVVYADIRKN

As for LRCH3 (UniProt Q96II8), the log2 fold change in assay [1] was 0.053; in assay [2], -0.535 (active); in assay [3], 0.048; in assay [4] it was -0.03; in assay [5] it was -0.009.
On to MRPL46 (UniProt Q9H2W6), for which the log2 fold change in assay [1] is 0.021; in assay [2], -0.21; in assay [3], 0.155; in assay [4], 0.036; in assay [5], -0.049.
Turning to MPZL1 (UniProt O95297), the log2 fold change in assay [1] is -0.059; in assay [2], 0.022; in assay [3] it was -0.004; in assay [4], 0.021; in assay [5] it was 0.017.
